Measured values taken from ChEMBL document CHEMBL4888484, “Replenishing the malaria drug discovery pipeline: Screening and hit evaluation of the MMV Hit Generation Library 1 (HGL1) against asexual blood stage Plasmodium falciparum ,using a nano luciferase reporter read-out” (2022).
The whole screen tested about 4,800 compounds, of which about 410 (8.5%) showed an effect of 50% or more. This excerpt belongs to a sample that is enriched for strong results.

The molecules below were run on Plasmodium falciparum (assay: Confirmatory screen in NF54 pLDH assay, in single point, at 2uM, 72h). Conditions: timepoint 72 hour.
Format: functional, Erythrocyte

Structure (SMILES)	% Inhibition
Nc1ccnc(OCc2ccccc2)n1	-16%
Clc1ccc(-c2noc(C3CNC3)n2)cc1	15%
O=C1C[C@H](c2cccnc2)c2cnn(C3CCCC3)c2N1	16%
Cc1ccc(OCc2cccc(C(=O)N3CCC[C@@H]3CN3CCCCC3)c2)cn1	9%
O=C(N[C@H]1CCCc2occc21)c1ccco1	7%
O=C1OCc2cc(NC(=O)[C@@H]3COc4ccccc4O3)ccc21	10%
C[C@@]12CO[C@@H](COc3ccccc3)O[C@@H]1CC[C@]1(C)C2CC[C@@H](O)[C@H]1CC(=O)N1CCC[C@H]1CO (stereo not given in full)	6%
CCO[C@@]1(c2ccccc2)NC(=O)c2cc3c(cc21)OCCO3	-18%
CC(C)[C@@H]1CC[C@H](C)C[C@H]1OC(=O)Cn1cc(-c2ccc(Cl)cc2)[n+]2c1CCC2	75%
Cn1c(=O)c2sc(N3CCCC3)nc2n(CC(=O)NC2CCCC2)c1=O	4%
Cc1nc(-c2ccc3[nH]c(=O)[nH]c3c2)cs1	9%
O=S(=O)(c1ccccc1)N1CCN(S(=O)(=O)c2ccc(Cl)cc2)C1	11%
Brc1cncnc1N1CCC[C@H](c2nnn[nH]2)C1	-7%
COc1ccc(C2=NN(C(C#N)c3cccc(OC)c3O)C(c3ccccc3)C2)cc1 (stereo not given)	3%
COc1cccc(-c2cc3c(N4CCN(c5ccccn5)CC4)nccn3n2)c1	4%
CCc1ccc(CS(=O)(=O)NC(=O)c2cn3ccnc3s2)cc1	4%
COc1ccc2nc(O)c(C(=O)Nc3ccc4c(c3F)CCNC4)cc2c1	101%
COCCN(CC(N)=O)CC(=O)NCc1ccccc1F	9%
NC(=O)CCc1ccc(S(=O)(=O)Cl)cc1	13%
O=C(Nc1ccc(OC(F)F)cc1)c1cc(C2CC2)nc2c1c(C1CC1)nn2-c1ccccc1	-5%
O=C(Nc1ccncc1)c1nc(N2CCCC2)ncc1Br	-9%
Cc1ccc(N2C(=O)c3ccccc3[C@H]2Nc2nc(C)cs2)nc1	-16%

Structure (SMILES)	% Inhibition
CCCOc1cccc2c(NC3CCN(CCOC)CC3)ccnc12	48%
COc1ccc(NC(=O)N2CC[C@H](CC(=O)NCc3ccccc3)C2)cc1OC	-11%
COc1ccc(-n2nc(C)c3c2NC(=O)C[C@@H]3c2ccccc2OCC(C)C)nn1	-1%
CCN(C(=O)[C@H]1CCN(C)[C@@H](C)C1)C1CCCC1	11%
C[C@@H]1CN(c2ccc(N)cn2)C[C@H](C)O1	-12%
COCCN(Cc1c(-c2ccccc2)noc1N1CCN(C)CC1)C(=O)c1ccc(C)cc1	12%
CCC(=O)N1CCc2sc(S(=O)(=O)N3CCN(c4cc(C)ccc4C)CC3)cc2C1	38%
Cc1ccc(-c2noc(CCC(=O)NC[C@H]3CCCO3)n2)c(=O)n1C(C)C	0%
CCOc1cccc(NCc2c(N)ncnc2OC)c1	13%
COc1ccc(-c2[nH]ncc2C(=O)NCC2CCCCC2)cc1OC	6%
Cc1ccccc1C(=O)Cc1ncc[nH]1	53%
Cc1cnc(C2CCN(C(=O)[C@@H]3CNC(=O)O3)CC2)s1	2%
CCc1nc2c(C(=O)N3CCOc4c(C)cc(C)cc43)ccnc2[nH]1	60%
CCn1c(=O)c(N2CCC[C@H](C(=O)NCc3cccc(C)c3)C2)nc2ccccc21	14%
COc1ccc(N2CCN(C(=O)c3ccc(F)cc3)[C@@H](C)C2=O)cc1	11%
O=C(CN1CCOCC1)Nc1ccc(N2CCOCC2)c(F)c1	-8%
Cc1cnccc1NCCNC1CCN(c2ccc(Cl)cc2)CC1	96%
O=C(CNC(=O)COc1ccccc1)NCC1(O)CCCCCC1	6%
CN1CCC(n2ncc3[nH]c(-c4ccc(C(F)(F)F)cc4)nc32)CC1	99%
Cc1cc(C)c(C(=O)Cn2nc3ccc(-c4ccc(Cl)cc4)nn3c2=O)c(C)c1	10%
O=C(Cn1c(=O)n(-c2cc(F)cc(F)c2)c(=O)c2sccc21)NCc1ccc(F)cc1F	-2%
COc1ccc(C(O)CN2CCC(c3ccccc3)C2)cc1F (stereo not given)	9%

Structure (SMILES)	% Inhibition
O=C(NCC1(Cc2ccccc2)CCC1)N(CCO)C1CC1	-1%
N#Cc1ccc(NC(=O)[C@](F)(OC(F)(F)C(F)(F)C(F)(F)F)C(F)(F)F)cc1	-2%
Cc1nn(C)c(Cl)c1CNCc1ccc(N2CCCCC2)nc1	-13%
CCN1CCC2CCC(C1)N2C(=O)Nc1ccc(OC2CCC2)c(F)c1 (stereo not given)	-18%
Cc1cc(C)cc(CN2CCCN(c3ccc(C)cc3NC(=O)Cc3ccc(F)cc3)C2=O)c1	13%
O=C(Cn1cnc2cc3c(cc21)OCCCO3)Nc1ccc(F)cc1	13%
Cc1ccc(C)c(-c2nc(Cn3c(=O)c4c(C)cc(C)nc4n(C)c3=O)c(C)o2)c1	3%
CCOC(=O)CCn1cc(F)c(=O)[nH]c1=O	66%
O=C(C[C@@H]1NC(=O)c2ccccc2NC1=O)NCc1ccc(Cl)cc1Cl	-6%
CC(C)C(C(=O)O)N1Cc2c(cc(O)c3c2OC2(C3)C(C)CCC3C(C)(C)C(O)CCC32C)C1=O (stereo not given)	5%
CN(C)c1ccc(C2OCC3(CCC4(COC(c5ccc(N(C)C)cc5)OC4)O3)CO2)cc1 (stereo not given)	-5%
O[C@@H](CNCc1ccsc1C(F)(F)F)c1cc(Cl)c2c(c1)OCCO2	29%
Cc1nonc1NC(=O)CCCC1CCCC1	8%
CC(C)(C)C(=O)/C(=N\OC(=O)Nc1ccc(Cl)cc1)n1cncn1	0%
Cc1cccc(NC(=O)c2cc(Cl)c[nH]2)n1	6%
Cc1nn(Cn2nc(-c3ccc(F)cc3)c(Br)c2-c2ccc(F)cc2)c(C)c1Cl	6%
Cc1cc(C(=O)N[C@@H](C)c2nnc3n2CCCCC3)c(C)s1	3%
Cc1ccc(CN2CCS(=O)(=O)CC2)o1	-13%
COc1cccc(S(=O)(=O)N2CCCN(Cc3ccncc3)[C@H](c3ccccc3)CC(=O)NCC2)c1	86%
c1ccc2oc(-c3ccnc4nncn34)cc2c1	3%
CCOC(=O)NC(c1ccccc1F)C1CCCCC1=O (stereo not given)	1%
